From PubChem BioAssay
Abeta yeast res = qHTS for compounds that reverse cellular toxicity of Amyloid beta (A-beta) peptide in yeast: Primary Screen | AID 1347071, 2019 | Potency, µM (titrated, usually from 46.1 µM), usual class: activators | yeast expressing A-beta42, growth rescue, OD600, 48 h; response scale: 0% DMSO, 100% iron-clioquinol control | 410,000 compounds, 0.063% hits; further: nearly all actives have a fitted effect of over 55% in size
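Yeast growth medium received pinned compounds, then yeast cells expressing toxic A-beta were added; plates incubated at 30 C for 48 hr. Growth read as absorbance at 600 nm, normalized to DMSO and equimolar FeCl3 plus clioquinol controls.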
A-T KAP1 phos = qHTS Assay for Identifying a Potential Treatment of Ataxia-Telangiectasia | F2112 A-T fibroblasts, KAP-1 phosphorylation AlphaLISA; neocarzinostatin DNA damage 30 min before lysis | Potency, µM (titrated, usually from 57.5 µM), usual class: activators | 320,000 compounds, 0.19% hits; further: nearly all actives have a fitted effect of over 45% in size
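hTERT-immortalized A-T patient fibroblasts (F2112), 500 cells/well in OPTI-MEM, 1% FBS, got compounds for 60 min, then NCS for 30 min at 37C. Lysates were then assayed for phospho-KAP-1 by AlphaLISA (anti-pKAP1 donor, anti-KAP1 acceptor beads), 6 hr at 25C.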
aSyn yeast inh = qHTS of alpha-syn Inhibitors; Yeast expressing alpha-synuclein, growth rescue, BacTiter-Glo, 24 h; Potency, µM (top dose mostly 46.1 µM), actives largely listed as activators; 370,000 compounds, 0.14% hits; AID 652106, 2013; further: nearly all actives have a fitted effect of over 65% in size
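Rescue of yeast growth: cells expressing toxic alpha-synuclein, induced in galactose at OD600 0.02, incubated with compound 24 h at 30 C. ATP luminescence quantified growth; inhibitors of toxicity appear as activators.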
FUS yeast rescue = qHTS for Suppressors of FUS Proteinopathy: Primary screen using FUS-linked yeast assay. S. cerevisiae FUS-expressing, growth rescue, OD600, 24 h. Potency, µM (titrated, usually from 76.6 µM), usual class: activators. 390,000 compounds, 0.24% hits. AID 1347120, 2019; further: nearly all actives have a fitted effect of over 55% in size
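Yeast FUS proteinopathy model; galactose-induced FUS (2%), starting OD 0.005. Cpds in dilution series, 24hr, 30C, 99% humidity. Abs 600 nm growth. Pos ctrl CP55940 (top 92uM final); neg ctrl DMSO.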
TDP43 rescue = qHTS of TDP-43 Inhibitors; TDP-43 expressing yeast growth rescue, BacTiter-Glo, 24 h; Potency, µM (series often up to 46.1 µM), actives largely listed as activators; 410,000 compounds, 1.8% hits; AID 652104, 2013; further: nearly all actives have a fitted effect of over 50% in size
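Yeast cells expressing TDP-43 under galactose induction are exposed to compounds for 24 hr at 30 deg C. BacTiter-Glo luminescence measures growth, so protective compounds score as activators.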
Mito fusion yeast = qHTS Assay for Small Molecule Inhibitors of Mitochondrial Division or Activators of Mitochondrial Fusion; S. cerevisiae fusion-defective mutant growth rescue, CellTiterGlo 48 h; Potency, µM (highest dose often 46.1 µM), actives largely listed as activators; 320,000 compounds, 0.23% hits; AID 485298, 2010; further: nearly all actives have a fitted effect of over 45% in size
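Compounds are tested for their ability to restore growth of mitochondrial fusion-defective yeast strains at non-permissive 37C in YPEG medium over 48 hours. Viability is quantified by luciferase luminescence.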
Of the large screens only hits and unclear results are named; the others gave an inactive call. Most compounds without a hit are left out; they make up all but 2.4% or so of the library. The call rests on the fitted dose curve; in most records, active means well fitted curve in the direction sought with a large enough effect; inconclusive means small, poorly fitted or top-dose-only effect, or another doubt; inactive means no such curve, though single readings can be large; an effect the other way counts as inactive or inconclusive.

O=C(NCc1ccccc1)c1cc(C2CCCCN2C(=O)CCc2ccccc2)on1 (stereo not drawn)	TDP43 rescue 35µM (no result: A-T KAP1 phos, Mito fusion yeast)
CN(CCc1ccccn1)C(=O)c1cc2ccccn2n1	none (no result: Abeta yeast res, A-T KAP1 phos, aSyn yeast inh, TDP43 rescue, Mito fusion yeast)
CCOc1ccc(CCNC(=O)CN2CCN(Cc3ccc(Cl)cc3)C2=O)cc1OCC	none (no result: A-T KAP1 phos, aSyn yeast inh, Mito fusion yeast)
COc1ccccc1NC(=O)CSc1ccc(-c2cccs2)nn1	TDP43 rescue 22.4µM
COc1ccc(OC)c(NC(=O)CSc2ccc(-c3ccco3)nn2)c1	TDP43 rescue 20µM
COc1ccc(-c2nnc(SC(C)C(=O)Nc3cccc(Cl)c3)o2)cc1 (stereo not drawn)	TDP43 rescue 13µM
Cc1ccc(-c2nc3ccc([N+](=O)[O-])cc3[nH]2)cc1	TDP43 rescue 18µM
C#CC1(O)C2C=C(OC)C(=O)C1C(c1ccccc1)C2C (stereo not drawn)	none (no result: Abeta yeast res, A-T KAP1 phos, aSyn yeast inh, TDP43 rescue, Mito fusion yeast)
CCOc1ccc(C2C=C(c3ccc(C)cc3)Nc3ncnn32)cc1 (stereo not drawn)	none (no result: Abeta yeast res, aSyn yeast inh, FUS yeast rescue, TDP43 rescue)
CCN(C(=O)CSc1nc2ccccc2n1Cc1ccc(C(=O)OC)cc1)c1ccccc1	none (no result: A-T KAP1 phos, aSyn yeast inh, Mito fusion yeast)
O=C(c1ccc2ccccc2c1)C1CCCN(C(=O)c2cccnc2)C1 (stereo not drawn)	none
COc1ccc(NC(=O)CC2(CC(=O)O)CCCC2)cn1	TDP43 rescue 12.6µM
Cc1ccc(CNC2CCC23CCC(c2ccccc2)CC3)o1 (stereo not drawn)	none (no result: Abeta yeast res, A-T KAP1 phos, aSyn yeast inh, TDP43 rescue, Mito fusion yeast)
Cc1cccc(OCC(=O)Nc2nc3c(s2)CC(C(C)(C)C)CC3)c1C (stereo not drawn)	none (no result: A-T KAP1 phos, aSyn yeast inh, Mito fusion yeast)
COc1ccccc1NC(=O)CSc1ccc(-c2ccco2)nn1	TDP43 rescue inconclusive
CC(O)(c1cccc(F)c1)c1nc(-c2cccc(C#N)c2)cs1 (stereo not drawn)	TDP43 rescue 35µM (no result: A-T KAP1 phos, Mito fusion yeast)
Clc1ccccc1C1=CC(c2ccco2)n2ncnc2N1 (stereo not drawn)	TDP43 rescue 14.1µM
COc1ccc(NC(=O)/C(Cl)=C(/Cl)S(=O)(=O)Cc2ccccc2)cn1	TDP43 rescue 3.16µM
Clc1cccc(CSc2ncn(-c3ccccc3)n2)c1	TDP43 rescue 13µM, Mito fusion yeast inconclusive
COc1ccc(NC(=O)C(Cl)=C(Cl)Cl)cn1	TDP43 rescue 12.6µM
O=C(c1cc(COc2ccc(F)cc2Cl)on1)N1CCN(c2cnccn2)CC1	TDP43 rescue 32µM (no result: FUS yeast rescue)
COc1ccccc1N1CCN(C(=O)C2CCN(S(=O)(=O)c3cccs3)CC2)CC1	none (no result: A-T KAP1 phos, aSyn yeast inh, Mito fusion yeast)
CC(=O)c1cnc2nc(SCc3ccc(Cl)cc3)nn2c1C	TDP43 rescue 14.1µM
O=C(N1CCC(n2nc(-c3ccccc3)oc2=O)CC1)C1(c2ccc(Cl)cc2)CC1	aSyn yeast inh inconclusive, FUS yeast rescue inconclusive, TDP43 rescue 22.4µM, Mito fusion yeast inconclusive (no result: Abeta yeast res)
CCN(CC)C(=O)c1cccc(-c2csc(C(C)(O)c3ccc(F)c(F)c3)n2)c1 (stereo not drawn)	FUS yeast rescue inconclusive, TDP43 rescue 14µM (no result: A-T KAP1 phos, Mito fusion yeast)
FC(F)(F)c1ccccc1C1=CC(c2ccccc2)n2ncnc2N1 (stereo not drawn)	TDP43 rescue 17.8µM (no result: A-T KAP1 phos, Mito fusion yeast)
CCC(=O)N1c2ccccc2CC1C(=O)NCCc1ccccc1Cl (stereo not drawn)	none (no result: A-T KAP1 phos, aSyn yeast inh, Mito fusion yeast)
C[N+](C)(CCCCCI)c1ccc(/C=C/c2nc3ccccc3s2)cc1	none (no result: Abeta yeast res, A-T KAP1 phos, FUS yeast rescue, TDP43 rescue, Mito fusion yeast)
CS(=O)(=O)N(CC(=O)NCCSc1ccccc1)c1cc(C(F)(F)F)ccc1Cl	none (no result: A-T KAP1 phos, aSyn yeast inh, Mito fusion yeast)
Cc1nc(C)c(-c2ccc(SCc3ccccc3C)nn2)s1	TDP43 rescue 16µM
